In all, about 5,500 compounds went through this assay and about 2,000 (36%) were called active. Roughly 18% stayed inconclusive and do not appear here. Rule as the data show it: active = normalized growth mostly below about 0.91 (no sharp cut-off); inconclusive = no clear call, values can overlap the other calls; inactive = mostly above about 0.92. The list shows a part of the results.
Test: chemical genetic growth profiling, strain panel (AID 1159580);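 also: tested at 20 µM; growth read once vehicle control cultures reached saturation at 30 °C; 1 = growth at the plate median or of vehicle wells; lower values mean less growth of the strain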
Settings: growth OD
[1] = S. cerevisiae deletion strains, locus YHR030C, strain SLT2, hits give low values

Measured: normalized growth

CN1CCN(C(c2ccccc2)c2ccc(Cl)cc2)CC1 (stereo unspecified)
inactive: [1] 0.974 | S. cerevisiae deletion strains, locus YHR079C, strain IRE1, hits give low values 0.986 | S. cerevisiae deletion strains, locus YJL095W, strain BCK1, hits give low values 0.974 | S. cerevisiae deletion strains, locus YJR066W, strain TOR1, hits give low values 0.979 | S. cerevisiae deletion strains, locus YLR113W, strain HOG1, hits give low values 0.962 | S. cerevisiae deletion strains, locus YNL183C, strain NPR1, hits give low values 0.914 | S. cerevisiae deletion strains, locus YOR231W, strain MKK1, hits give low values 0.981 | S. cerevisiae deletion strains, locus YPL256C, strain CLN2, hits give low values 0.951

CC(C)(C)OC(=O)N1CCN(Cc2ccccc2)CC1
inactive: S. cerevisiae deletion strains, locus YAL013W, strain DEP1, hits give low values 1 | S. cerevisiae deletion strains, locus YBR229C, strain ROT2, hits give low values 1 | S. cerevisiae deletion strains, locus YDL101C, strain DUN1, hits give low values 1.02 | S. cerevisiae deletion strains, locus YDR150W, strain NUM1, hits give low values 1.03 | S. cerevisiae deletion strains, locus YEL061C, strain CIN8, hits give low values 0.98 | S. cerevisiae deletion strains, locus YGR078C, strain PAC10, hits give low values 0.999 | S. cerevisiae deletion strains, locus YGR229C, strain SMI1, hits give low values 1.02 | [1] 1.08 | S. cerevisiae deletion strains, locus YHR087W, strain rtc3, hits give low values 0.991 | S. cerevisiae deletion strains, locus YJR043C, strain POL32, hits give low values 0.998 | S. cerevisiae deletion strains, locus YJR075W, strain HOC1, hits give low values 1 | S. cerevisiae deletion strains, locus YKL190W, strain CNB1, hits give low values 1.01 | S. cerevisiae deletion strains, locus YLR039C, strain RIC1, hits give low values 0.967 | S. cerevisiae deletion strains, locus YLR058C, strain SHM2 (second series), hits give low values 0.986 | S. cerevisiae deletion strains, locus YLR085C, strain ARP6, hits give low values 0.997 | S. cerevisiae deletion strains, locus YLR262C, strain YPT6, hits give low values 1.04 | S. cerevisiae deletion strains, locus YML094W, strain GIM5, hits give low values 0.989 | S. cerevisiae deletion strains, locus YMR219W, strain ESC1, hits give low values 0.994 | S. cerevisiae deletion strains, locus YMR263W, strain SAP30, hits give low values 1.01 | S. cerevisiae deletion strains, locus YNL153C, strain GIM3, hits give low values 1 | S. cerevisiae deletion strains, locus YNL298W, strain CLA4 (second series), hits give low values 1.01 | S. cerevisiae deletion strains, locus YNL322C, strain KRE1, hits give low values 1 | S. cerevisiae deletion strains, locus YNR030W, strain Alg12, hits give low values 0.992 | S. cerevisiae deletion strains, locus YOL006C, strain TOP1, hits give low values 1.08 | S. cerevisiae deletion strains, locus YPL055C, strain LGE1, hits give low values 1.03 | S. cerevisiae deletion strains, locus YPL241C, strain CIN2, hits give low values 1.01 | S. cerevisiae deletion strains, locus YPR135W, strain CTF4, hits give low values 1.04 | S. cerevisiae strains, strain wild type, hits give low values 1.02

Source: PubChem BioAssay AID1159580 (chemical genetic matrix, 2015)
